SKOV3 invasion – Primary qHTS assay for Inhibitors of ovarian cancer metastasis using an organotypic tumor microenvironment (TME) model; SKOV3ip1-GFP adhesion/invasion on 3D omental model, fluorescence; AID 1963576, 2024; Potency, µM (titrated, usually from 45.8 µM), without a hit: at the top dose activity change, negative = inhibition, most hits filed as inhibitors; actives 0.1% (n = 46,000);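 further: potency means the concentration at half of the fitted maximal effect; plate controls were DMSO wells for no effect and tomatine positive control wells for full effect; nearly all actives have a fitted effect of over 65% in size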
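qHTS, 4-pt dose (0.36-46 umol/L); SKOV3ip1-GFP, 1,200 cells/well, no FBS; primary omental fibroblast/mesothelial co-culture 48 h pre-grown; 2 h RT + 16 h 37 C; PBS wash, 4% PFA; GFP count 488/509 nm.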
S16 F2sN tox – Cell viability qHTS assay in S16 Pmp22-F2sN cells. S16 Pmp22-F2sN Schwann cells viability, CellTiter-Glo, 24 h. Potency, µM (doses to about 57.5 µM), for the others: top-dose activity change, negative = cytotoxicity, actives largely listed as cytotoxic. actives 0.48% (n = 43,000). AID 1508642, 2021; further: potency means the concentration at half of the fitted maximal effect; on the % scale 0 is the no-effect control and ±100 the full control effect; nearly all actives have a fitted effect of over 65% in size
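Luminescence from CellTiter-Glo, read by CCD camera after a 15 min room-temperature incubation, served as the viability signal. Reporter Schwann cells (S16 Pmp22-F2sN) had been treated with pin-transferred compounds for 24 h at 37C.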
pS6 MEF inh – Acumen qHTS Assay for Inhibitors of the mTORC1 Signaling Pathway in MEF (Tsc2-/-, p53-/-) Cells: Sytravon; Tsc2-/- p53-/- MEF, phospho-rpS6 immunofluorescence/PI, 24 h; Potency, µM (doses to about 38.3 µM), without a hit: top-dose activity change, negative = inhibition, most hits filed as inhibitors; actives 0.78% (n = 44,000);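 further: potency means the concentration at half of the fitted maximal effect; plate controls were DMSO for no effect and rapamycin for full effect; nearly all actives have a fitted effect of over 50% in size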
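Tsc2-/-, p53-/- MEFs (empty-vector stable line) in DMEM + 10% FBS were treated with compounds 24 h at 37 degree Celsius, fixed, and immunostained for phospho-rpS6 (Alexa-488) with propidium iodide counterstain. Laser-scanning cytometry gave % positive cells, normalized against 7.5 nM rapamycin and DMSO.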
p53null 39C tox – qHTS Screen for Compounds that Selectively Target Cancer Cells with p53 Mutations: Cytotoxicity of p53 Null Cells at the Nonpermissive Temperature; Potency, µM (top dose mostly 46.1 µM), for inactives: at the highest dose activity, negative = cell killing, hits mostly cytotoxic; actives 0.97% (n = 55,000); AID 904, 2007; H1299 p53-null (neo) cells, 39C, ATPlite viability, 24 h;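 further: potency means the concentration at half of the fitted maximal effect; 0% = DMSO only and -100% = full killing by 100 µM tamoxifen; nearly all actives have a fitted effect of over 50% in size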
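Following overnight plating at 37C (600 cells/well), H1299-neo or H1299-p53A138V cells are dosed up to 46 uM. Incubation lasts 24 hr at 39C before ATP detection.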
PMP22 txn – Cell-based coincidence reporter assay to measure PMP22 gene transcription in S16 Pmp22-F2sN cells - Primary screen. S16 Pmp22-F2sN Schwann cells (luciferase reporters placed in the Pmp22 gene), FLuc/NLuc coincidence luminescence, 24 h. Potency, µM (doses to about 57.5 µM), inactives show at the top dose activity change, negative = inhibition, hits mostly inhibitors. actives 2% (n = 43,000). AID 1508649, 2021; active means clear falling dose curves in both reporters; inconclusive means both reporters move, but less clearly or upward; inactive means either reporter flat; the % is the NLuc reporter signal; further: potency means the concentration at half of the fitted maximal effect; on the % scale 0 is the no-effect control and ±100 the full control effect
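Transcriptional readout in edited S16(c9) cells: two luciferases reported from the Pmp22 locus, measured in turn after 24 h compound incubation.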
p53null 32C tox – qHTS Screen for Compounds that Selectively Target Cancer Cells with p53 Mutations: Cytotoxicity of p53 Null Cells at the Permissive Temperature; H1299-neo p53 null cells, ATP luminescence, 24 h, 32C; Potency, µM (highest dose often 46.1 µM), for inactives: at the top dose activity change, negative = cytotoxicity, most hits filed as cytotoxic; actives 0.62% (n = 55,000);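 further: potency means the concentration at half of the fitted maximal effect; 0% = DMSO only and -100% = full killing by 100 µM tamoxifen; nearly all actives have a fitted effect of over 55% in size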
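We seeded p53-null H1299-neo cells, incubated them overnight at 37C, and added compounds across a range up to 46 uM. After 24 hours at 32C, ATP reagent was applied for 20 min at room temperature and luminescence recorded.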
NLuc saturating – Biochemical NLuc saturation counterscreen for small molecule modulators of PMP22 gene expression - Nano-Glo assay | shares compounds with PMP22 txn | Secreted NLuc enzyme (filtered S16 cell medium), Nano-Glo luminescence | Potency, µM (series often up to 57.5 µM), for inactives: at the top dose activity change, negative = inhibition, hits mostly inhibitors | actives 4% (n = 690); further: potency means the concentration at half of the fitted maximal effect; on the % scale 0 is the no-effect control and ±100 the full control effect
NLuc Km ctr – Biochemical coelenterazine-based NLuc counterscreen for small molecule modulators of PMP22 gene expression - Km assay; shares compounds with PMP22 txn; secreted NLuc enzyme, coelenterazine luminescence, Km conditions; Potency, µM (series often up to 57.5 µM), for the others: at the highest dose activity change, negative = inhibition, hits mostly inhibitors; actives 5% (n = 690); AID 1508639, 2021; further: potency means the concentration at half of the fitted maximal effect; on the % scale 0 is the no-effect control and ±100 the full control effect
FLuc counter – Biochemical FLuc counterscreen for small molecule modulators of PMP22 gene expression | shares compounds with PMP22 txn | 690 tested, under 10 active | Potency, µM (doses to about 57.5 µM), inactives show top-dose activity, negative = inhibition, actives largely listed as inhibitors | purified P. pyralis FLuc, luminescence, 10 min; further: % of control where 0% means no effect
Target sequence (P08659 whole entry, looked up): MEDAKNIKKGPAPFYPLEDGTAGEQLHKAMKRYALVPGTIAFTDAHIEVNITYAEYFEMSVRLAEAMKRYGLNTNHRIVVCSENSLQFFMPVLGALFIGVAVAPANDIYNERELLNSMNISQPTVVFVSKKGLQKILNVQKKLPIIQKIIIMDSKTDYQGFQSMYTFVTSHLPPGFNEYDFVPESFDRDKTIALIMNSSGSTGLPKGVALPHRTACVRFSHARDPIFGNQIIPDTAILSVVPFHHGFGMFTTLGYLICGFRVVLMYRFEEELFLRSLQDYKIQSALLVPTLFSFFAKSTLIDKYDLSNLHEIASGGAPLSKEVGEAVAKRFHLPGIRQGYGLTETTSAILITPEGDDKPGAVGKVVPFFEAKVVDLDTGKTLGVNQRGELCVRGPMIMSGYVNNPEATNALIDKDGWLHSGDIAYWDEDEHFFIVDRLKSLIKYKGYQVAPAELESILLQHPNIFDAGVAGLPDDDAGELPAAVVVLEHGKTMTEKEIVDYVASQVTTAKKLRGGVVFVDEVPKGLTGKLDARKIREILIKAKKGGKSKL
S16 F2sN tox cnf – Cell viability qHTS assay in S16 Pmp22-F2sN cells - Confirmatory screen; AID 1508641, 2021; S16 Schwann cells viability, CellTiter-Glo ATP luminescence, 24 h; shares compounds with PMP22 txn; actives 7% (n = 690); Potency, µM (highest dose often 57.5 µM), inactives show top-dose activity change, negative = viability loss, hits mostly cytotoxic; further: potency means the concentration at half of the fitted maximal effect; on the % scale 0 is the no-effect control and ±100 the full control effect
PMP22 txn cnf – Cell-based coincidence reporter assay to measure PMP22 gene transcription in S16 Pmp22-F2sN cells - Confirmatory screen; shares compounds with PMP22 txn; S16 Schwann cells Pmp22-F2sN, dual luciferase, 24 h; Potency, µM (highest dose often 57.5 µM), without a hit: at the highest dose activity change, negative = inhibition, usual class: inhibitors; actives 22% (n = 690); AID 1508646, 2021; active means clear falling dose curves in both reporters; inconclusive means both reporters move, but less clearly or upward; inactive means either reporter flat; the % is the FLuc reporter signal; further: potency means the concentration at half of the fitted maximal effect
PMP22 HiBiT cnf – Cell-based HiBiT reporter assay to measure PMP22 protein expression in S16 Pmp22-HiBiT cells - Confirmatory screen; shares compounds with PMP22 txn; S16 Schwann cells Pmp22-HiBiT, luminescence, 48 h; Potency, µM (titrated, usually from 27.9 µM), inactives show at the highest dose activity change, negative = inhibition, actives largely listed as inhibitors; 95 tested, under 10 active; AID 1508647, 2021
* hit, by the source's call; i = inactive; ? = inconclusive; . = no result shown. Most compounds without a hit are left out; they make up all but 3.1% or so of the library. Unless noted, the call rests on the fitted dose curve; in most records, active means well fitted curve in the direction sought with a large enough effect; inconclusive means small, poorly fitted or top-dose-only effect, or another doubt; inactive means no such curve, though single readings can be large; an effect the other way counts as inactive or inconclusive.

SMILES	SKOV3 invasion	S16 F2sN tox	pS6 MEF inh	p53null 39C tox	PMP22 txn	p53null 32C tox	NLuc saturating	NLuc Km ctr	FLuc counter	S16 F2sN tox cnf	PMP22 txn cnf	others
Cc1ccc(CCNC(=O)c2c(C)oc3ncn(CC(C)C)c(=O)c23)cc1	-11%	-5%	-8%	3%	?	9%	.	.	.	.	.
CCOCCCNC(=O)NC(C)c1c(-n2cccc2)sc2c1CCN(CC)C2 (stereo unspecified)	-3%	1%	1%	12%	16µM*	3%	-6%	0%	7%	-21%	14%
Cc1c(NC(=O)OC[C@@H]2COCCN2)cn2ncnc(Nc3ccc4c(cnn4Cc4cccc(F)c4)c3)c12	-15%	.	.	.	.	.	.	.	.	.	.
O=C1CC(c2cccc(Cl)c2Cl)c2cc3c(cc2N1)OCCO3 (stereo unspecified)	i	-17%	-13%	0%	16µM*	25%	-11%	?	-3%	-7%	-32%
CCCC(=O)Nc1nnc(SCc2cc(=O)c3ccc(C)cc3[nH]2)s1	-19%	-22%	?	2%	6.8µM*	0%	?	?	-12%	-23%	?
O=C(CCc1nnc2n(Cc3ccccc3Cl)c(=O)c3ccccc3n12)Nc1ccccc1	i	7%	0%	6%	13µM*	-1%	-7%	1%	-5%	-48%	?

Screening data: PubChem BioAssay, National Center for Advancing Translational Sciences (NCATS)
